# Screening results: PubChem, National Center for Advancing Translational Sciences (NCATS)
# Most compounds without a hit are left out; they make up all but 7.6% or so of the library.
# SW480 rereplic = DNA re-replication induction in SW480 cells | 340,000 compounds, 1.8% hits | Potency, µM (series often up to 46.1 µM), hits mostly activators | AID 624297 | SW480 DNA re-replication, Hoechst DNA content imaging, 48 h; note: nearly all actives have a fitted effect of over 55% in size
#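 SW480 cells exposed to compounds for 48 hr at 37 C, 5% CO2, then Hoechst-stained 40 min. Nuclear DNA content imaged by fluorescence scanning (405 nm excitation, 500-530 nm emission); re-replication scored as increased high-intensity nuclei.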
# KB-3-1 tox = KB-3-1 parental cell cytotoxicity; Potency, µM (doses to about 46.1 µM), most hits filed as cytotoxic; 400,000 compounds, 1.4% hits; AID 1347075; KB-3-1 viability, CellTiter-Glo ATP luminescence, 72 h; note: nearly all actives have a fitted effect of over 60% in size
#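 Parental KB-3-1 adenocarcinoma cells in phenol-red-free DMEM with 10% FBS were pin-treated with compounds at several concentrations, incubated 72 h at 37 °C, and viability read by CellTiter-Glo luminescence; concentration-effect curves were fitted after normalization.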
# MCF10A rerep = inducers of DNA re-replication in MCF 10A breast cells; 350,000 compounds, 2.9% hits; MCF 10A DNA re-replication, Hoechst nuclear intensity, 48 h; Potency, µM (titrated, usually from 46.1 µM), actives largely listed as activators; note: nearly all actives have a fitted effect of over 50% in size
# KCNH2 WT inh = inhibitors of human wildtype KCNH2 potassium channel; 340,000 compounds, 0.37% hits; Q12809; U2OS, BacMam KCNH2, thallium flux FluxOr; hits give low values; activity change, % at 1.84 µM;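 active = maximum activity change below -70%; inconclusive = maximum activity change between -70% and -50%; inactive = maximum activity change above -50%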
# Target sequence (Q12809 whole entry, looked up): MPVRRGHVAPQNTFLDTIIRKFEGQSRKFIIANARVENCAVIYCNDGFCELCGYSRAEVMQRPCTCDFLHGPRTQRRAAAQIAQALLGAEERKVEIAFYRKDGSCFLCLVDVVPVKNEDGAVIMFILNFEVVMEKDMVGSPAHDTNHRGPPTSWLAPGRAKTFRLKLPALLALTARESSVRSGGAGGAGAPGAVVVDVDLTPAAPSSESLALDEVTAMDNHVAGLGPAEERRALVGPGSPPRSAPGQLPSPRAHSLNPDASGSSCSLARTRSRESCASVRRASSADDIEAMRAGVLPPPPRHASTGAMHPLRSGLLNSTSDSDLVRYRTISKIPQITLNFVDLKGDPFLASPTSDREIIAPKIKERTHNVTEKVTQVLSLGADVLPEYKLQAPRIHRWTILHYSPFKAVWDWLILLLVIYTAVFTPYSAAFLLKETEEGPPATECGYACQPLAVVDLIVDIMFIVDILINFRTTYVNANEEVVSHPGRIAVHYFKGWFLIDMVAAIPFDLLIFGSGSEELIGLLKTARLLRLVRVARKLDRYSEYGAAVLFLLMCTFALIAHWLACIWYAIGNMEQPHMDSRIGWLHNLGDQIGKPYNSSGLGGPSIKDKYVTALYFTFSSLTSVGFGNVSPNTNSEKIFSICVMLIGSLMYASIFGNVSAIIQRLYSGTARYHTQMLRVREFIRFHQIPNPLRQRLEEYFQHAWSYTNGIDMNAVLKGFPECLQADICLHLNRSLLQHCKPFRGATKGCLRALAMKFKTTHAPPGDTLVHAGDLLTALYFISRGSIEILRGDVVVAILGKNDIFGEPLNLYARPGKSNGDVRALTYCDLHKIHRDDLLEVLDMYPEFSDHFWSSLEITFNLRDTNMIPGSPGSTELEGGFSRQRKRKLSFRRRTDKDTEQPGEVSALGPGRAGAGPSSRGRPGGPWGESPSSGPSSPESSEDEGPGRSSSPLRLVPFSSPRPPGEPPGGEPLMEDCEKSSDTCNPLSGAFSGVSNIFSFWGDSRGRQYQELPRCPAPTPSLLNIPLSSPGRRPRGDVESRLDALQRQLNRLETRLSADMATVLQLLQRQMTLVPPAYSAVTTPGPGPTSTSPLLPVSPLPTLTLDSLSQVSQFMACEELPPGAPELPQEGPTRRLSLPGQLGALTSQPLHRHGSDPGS
#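 U2OS cells transduced with wild-type KCNH2 virus are loaded with FluxOr dye for 45 min, and thallium flux is measured in kinetic reads before and after stimulation buffer. Rate constants are normalized to DMSO controls.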
# KCNH2 3.1 inh = inhibitors of human KCNH2 3.1 potassium channel isoform. AID 720553. U2OS KCNH2 3.1, thallium flux FluxOr; hits give low values. 340,000 compounds, 0.95% hits. activity change, % (tested at about 1.8 µM);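 active = maximum activity change below -70%; inconclusive = maximum activity change from -70% to -50%; inactive = maximum activity change above -50%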;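 note: thallium influx rate constant from kinetic fluorescence after stimulation buffer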
#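 Steps: virus added to U2OS suspension (4 h, RT, dark); medium with 10% FBS added, cells plated, 37 C overnight; FluxOr/Red40 loading buffer 45 min RT; stimulation buffer, 2 min kinetic read; rate constant normalized.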
# KB-V1 cytotox = KB-V1 MDR subline cytotoxicity. KB-V1 MDR cells viability, CellTiter-Glo, 72 h. Potency, µM (titrated, usually from 46.1 µM), most hits filed as cytotoxic. 400,000 compounds, 3.4% hits. AID 1347076; note: nearly all actives have a fitted effect of over 60% in size
#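 Drug-selected KB-V1 cells, grown in DMEM lacking phenol red with 10% FBS, receive compound titrations; after three days at 37 degrees C, surviving cell ATP is quantified by CellTiter-Glo luminescence and responses normalized and curve-fitted.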
# A number is an active result; – = inactive; ? = inconclusive; · = not tested or not shown; ! = not active in a repeat; [ ] = remark or other dose. Unless noted, calls come from the whole dose curve; as a rule, active = well fitted curve in the direction sought with a large enough effect; inconclusive = small, poorly fitted or top-dose-only effect, or another doubt; inactive = no such curve, though single readings can be large; an effect the other way counts as inactive or inconclusive.
SMILES,SW480 rereplic,KB-3-1 tox,MCF10A rerep,KCNH2 WT inh,KCNH2 3.1 inh,KB-V1 cytotox
N[C@H](CSCc1ccccc1)C(=O)Nc1ccc([N+](=O)[O-])cc1,–,–,?,–,–,–
COc1ccc(/C=C2\SC(=S)N(CCCC(=O)N3CCOCC3)C2=O)cc1,?,23.1µM,?,–,–,?
CC(=O)Nc1cccc(NC(=O)C(C)N2c3cccc4cccc(c34)S2(=O)=O)c1 (stereo unspecified),–,–,–,–,–,?
C/C(=N\NC(=O)c1cccnc1)c1cc(C)oc1C,21µM,–,–,–,–,–
COC(=O)c1nn(-c2ccc(OC)cc2)c(=O)cc1O,–,–,–,–,–,–
COc1ccc(CN(C(=O)Nc2ccccc2)c2ccccn2)cc1OC,·,–,·,·,·,–
Cc1ccc2nc3c(cc2c1)c(C)nn3-c1ccccc1,7.3µM,–,?,–,–,–
Cc1cc(NC(=O)Nc2nnc(N3CCCCC3)s2)ccc1Br,·,–,·,·,·,?
S=C(NCCc1ccccc1)N1CCN(C2CCCCC2)CC1,–[1.84 µM],–,?,–,-93,–
CCn1cc(S(=O)(=O)c2ccc(Cl)cc2)c(=O)c2cc(OC)ccc21,–,–,–,–,–,14.6µM
COc1cc(/C=C2\SC(=N)N(c3ccc(F)cc3)C2=O)ccc1O,?,–,18µM,–,–,?
CCc1ccc(NC(=O)Cn2c(=O)ccc3cc(S(=O)(=O)N4CCCC4)ccc32)cc1,·,–,·,·,·,?
CCCCNS(=O)(=O)c1ccc2nc(-c3cccnc3)cc(C(=O)NCCCOCC)c2c1,·,–,·,·,·,–
O=C(Nc1ccc(Oc2ccccc2)cc1)C1CCN(c2c3c(nc4ncnn24)CCC3)CC1,–,?,?,–,-98,?
CCn1ncc(CN2CCCC(C(=O)Nc3cccc(-c4cc5ccccc5[nH]4)c3)C2)c1C (stereo unspecified),?,?,16.4µM,–,–,?
Cc1cccc(C2NC(c3cccc(C)c3)C([N+](=O)[O-])C(C)(C)C2[N+](=O)[O-])c1 (stereo unspecified),?,–,–,–,–,–
CC(C)=CCCC(C)CN1CCC(n2nccc2NC(=O)C2CCCC2)CC1 (stereo unspecified),–,–,–,–,–,–
COc1cc([C@@H]2c3cc4c(cc3[C@@H](O)[C@H]3COC(=O)[C@H]23)OCO4)cc(OC)c1O[Si](C)(C)C(C)(C)C,–,5.8µM,?,–,–,?
CC(=O)Nc1ccc(C(=O)Cn2c3[n+](c4c(F)c(F)ccc42)CCCCC3)cc1,–,–,–,–,–,–
COc1ccc(NC(=O)CCCSc2ccccc2)cc1S(N)(=O)=O,–,–,–,–,–,–
C[C@@H]1CCCCO[C@@H](CN(C)C(=O)Nc2ccc3c(c2)OCO3)[C@@H](C)CN([C@H](C)CO)C(=O)c2cc(N(C)C)ccc2O1,·,–,·,–,–,–
COC(=O)c1ccc(N2CCC(c3cc(-c4ccc(OC)cc4)n[nH]3)CC2)c([N+](=O)[O-])c1,–,–,–,–,–,?
Cc1cc(Cl)ccc1OCC(=O)N1CCCCC1,–,–,–,–,–,–
Cc1ccc(-c2nnn(CC(=O)N(CC(=O)NC3CCCC3)c3cccc(F)c3)n2)o1,–,?,–,–,–,–
O=C(CCN1C(=O)/C(=C/c2ccccc2F)SC1=S)NCCCn1ccnc1,–,–,21µM,–,–,–
SMILES,SW480 rereplic,KB-3-1 tox,MCF10A rerep,KCNH2 WT inh,KCNH2 3.1 inh,KB-V1 cytotox
O=C(COC(=O)c1ccc2c(c1)OCO2)Nc1ccccc1F,–,–,–,–,–,–
Cc1ccc(-n2cc3c(-c4cccc(Br)c4)nnc(C)c3n2)cc1,–,?,–,–,–,16µM
C=CC[n+]1c(-c2ccc(Cl)cc2Cl)csc1Nc1ccc(NC(C)=O)cc1,23µM,?,?,–,–,–
Cc1occc1C(=O)N/N=C/C=C\c1ccccc1[N+](=O)[O-],–,–,–,–,–,–
COc1ccc(OCC(O)Cn2c(=N)n(CCN3CCCCC3)c3ccccc32)cc1 (stereo unspecified),?,?,25.9µM,–,–,–
CCN(CC)S(=O)(=O)c1cccc(C(=O)OCC(=O)C23CC4CC(CC(C4)C2)C3)c1,–,?,–,–,–,15µM
Cc1nc2ncccn2c1-c1csc(Nc2ccccc2)n1,–,–,–,–,–,–
O=[N+]([O-])c1cc(Cl)cc2c1nc(NCCO)c1ccccc12,?,18.4µM,–,–,–,?
CN1CCN(CCCNc2nc3ccccc3c3nc(-c4ccccc4)nn23)CC1,?,–,?,–,–,–
CC(=O)Nc1ccc(NC(=O)c2ccc(-c3c(C)noc3C)c3ccoc23)cc1,·,–,·,·,·,–
CC(=O)OCCNc1cc(N2CCN(C)CC2)c2noc3c2c1C(=O)c1ccccc1-3,–,–,–,–,–,–
Cc1cc(C)c(C#N)c(SCc2nc3ccccc3[nH]2)n1,18.4µM,–,12.6µM,–,–,–
COc1ccc(S(=O)(=O)N(C)C)cc1NC(=O)c1ccc2c(c1)NC(=O)C(C)S2 (stereo unspecified),–,–,–,–,–,?
CCN(CC)c1ccc(C2C(C(N)=O)=C(C)Nc3nc(SCc4ccccc4Cl)nn32)cc1 (stereo unspecified),·,–,·,·,·,?
CCOC(=O)c1cccc(NC(=O)Cn2c(=O)nc(-c3ccccc3)c3ccccc32)c1,·,–,·,·,·,–
Cc1nnnn1CC(=O)Nc1ccccc1[N+](=O)[O-],–,–,–,–,–,–
COc1ccc(C2C(C#N)=C(N)N(c3sc4c(c3C#N)CCCC4)C3=C2C(=O)CC(C)(C)C3)cc1 (stereo unspecified),–,–,–,–,–,5.8µM
Cc1ccc(/C=N/NC(=O)c2n[nH]c3c2CCCC3)cc1,0.731µM,?,?,–,–,1.16µM
Cc1ccc(S(=O)(=O)Nc2ccccc2CNc2ccc(Br)cn2)cc1,?,23µM,?,–,–,5.8µM
O=C(COc1ccccc1)Nc1ccc(S(=O)(=O)N2CCCCCC2)cc1,–,–,–,–,–,16µM
Cc1ccc(-c2nnn(CC(=O)N(CC(=O)NCC3CCCO3)c3ccc(F)c(Cl)c3)n2)o1 (stereo unspecified),–,–,–,–,–,15µM
COC1C=CC=C(C)C(=O)NC2=CC(=O)C(N)=C(CC(C)CC(OC)C(O)C(C)C=C(C)C1OC(N)=O)C2=O (stereo unspecified),0.231µM,–,–,–,–,–
Oc1ccc(C2=NN(c3ccccc3)C(c3ccc(F)cc3)C2)cc1 (stereo unspecified),23.1µM,–,5.8µM,–,–,–
COc1cc(C2C3=C(CCCC3=O)Nc3[nH]n(-c4ccccc4)c(=O)c32)ccc1OC(C)=O (stereo unspecified),21µM,–,7.3µM,–,–,–
O=C(COC(=O)C1(c2ccc(Cl)cc2)CCCC1)NCc1ccco1,–,–,–,–,–,?
CCOc1ccc(N(CC(=O)NCc2ccccc2C)S(C)(=O)=O)cc1,?,?,–,–,–,–
CC(=O)N1CC(C)Sc2ccc(S(=O)(=O)NCCc3ccc(C)cc3)cc21 (stereo unspecified),–,–,?,–,–,–
CCOc1ccccc1NC(=O)c1oc2ccccc2c1NC(=O)C1CCCO1 (stereo unspecified),–,–,–,–,–,20.6µM
C(=N\NC1=Nc2cccc3cccc1c23)/c1cccnc1,–,–,?,–,–,16µM
